Screening data as filed in PubChem BioAssay.
An excerpt weighted towards active compounds, which were near 4.7% of everything screened.
TRHR enhancer: allosterically enhances the human TRH receptor; AID 493056; 360,000 tested, 0.66% active; TRHR cells, fluo-8 calcium fluorescence, EC20 TRH enhancement; enhancement, % at 2 µM; in the data active means enhancement above about 30%; further: 0% is about no effect
Target sequence (P34981 whole entry, looked up): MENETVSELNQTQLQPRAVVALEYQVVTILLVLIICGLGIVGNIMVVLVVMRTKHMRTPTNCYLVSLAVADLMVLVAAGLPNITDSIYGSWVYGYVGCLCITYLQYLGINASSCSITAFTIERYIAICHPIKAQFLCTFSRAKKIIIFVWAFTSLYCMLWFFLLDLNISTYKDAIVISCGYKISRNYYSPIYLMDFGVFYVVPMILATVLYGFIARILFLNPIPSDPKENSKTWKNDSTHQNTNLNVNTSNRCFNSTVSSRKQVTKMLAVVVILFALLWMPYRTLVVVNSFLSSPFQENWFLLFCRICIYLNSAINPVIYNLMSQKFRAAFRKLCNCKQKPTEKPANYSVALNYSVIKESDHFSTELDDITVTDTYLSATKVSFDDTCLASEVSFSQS
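Enhancer read-out: after compound pinning and an initial kinetic agonist-mode read, an EC20 of TRH (10 nM final) was injected and fluo-8 calcium signal (Ex 480/Em 530) followed at 1 s/cycle for 100 cycles in TRHR-expressing cells.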
D1 agonist: human D1 receptor agonism | P21728 | HEK293 T-REx D1 cells, calcium flux, agonist mode | activation, % at 2 µM | 360,000 tested, 1% active | AID 504660; further: 0% is about no effect
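Agonism was scored from calcium flux recorded over 180 s (1 read/s) after pintool compound addition, following a 10-cycle baseline. Cells were inducible force-coupled HEK293 TREx D1, plated overnight at 30 C and loaded with no-wash calcium dye.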
D1 antag: human D1 dopamine receptor antagonism | activity change, negative = inhibition, % at 10 µM | 360,000 tested, 3.2% active | HEK293 TREx D1 cells, calcium flux, dopamine EC80; stronger effect = lower value; in the data active means activity change below about -30%; further: on the % scale 0 is the no-effect control and ±100 the full control effect
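Calcium flux readout: force-coupled, inducible Hek293 Trex D1 line, cells induced overnight at 30 C with tetracycline, dye-loaded 30–90 min at RT. Antagonism scored against EC80 dopamine challenge given 180 s after compound.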
TRHR ag: activates the human TRH receptor; activation, % at 2 µM; AID 493084; TRHR cells, calcium flux fluo-8, FDSS agonist mode; 360,000 tested, 0.18% active; further: 0% is about no effect
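TRHR-expressing cells, plated overnight in medium with 10% serum, were loaded with fluo-8 calcium dye at room temperature. After a 10 s baseline, library compound was pin-added and calcium release was recorded kinetically (ex 480/em 530) as agonist response.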
D1 PAM: human D1 dopamine receptor positive modulation. 360,000 tested, 0.036% active. AID 504651. HEK293 TREx D1 cells, calcium flux, dopamine EC20 potentiation. potentiation, % at 10 µM; in the data active means potentiation above about 30%; further: 0% is about no effect
* hit, by the source's call; . = no result shown; ! = a repeat was not active. Unless noted, no stated cut-off is given here; in the data, active means activation above about 30%; inactive means the rest.

SMILES	TRHR enhancer	D1 agonist	D1 antag	TRHR ag	D1 PAM
Cc1c(O)ccc(-c2[nH]ncc2-c2nc3ccccc3s2)c1O	-10	7	-43*	0	-10
CCOC(=O)N1CCc2c(sc(NCc3ccc(N(C)C)cc3)c2C(=O)Nc2ccccc2OCC)C1	6	0	2	-1	1
CC(Oc1ccc(Br)cc1)C(=O)Nc1ccc(S(=O)(=O)N(C)C2CCN(C)CC2)cc1 (stereo unspecified)	-14	126*	-52*	13	13
COc1ccc(CNC(=O)CN(c2ccc(C(C)C)cc2)S(=O)(=O)c2c(C)nn(C)c2C)cc1	-14	7	-14	0	-3
CCOC(=O)C1CCCN(S(=O)(=O)c2ccc3c(c2)N(C)C(=O)CC(=O)N3C)C1 (stereo unspecified)	0	2	-45*!	0	0
CC(=O)Nc1sc(/C(C#N)=C\c2cccc(Cl)c2)nc1-c1ccc(C)cc1	-4	244*	-45*	67*	-6
COc1ccc(Cl)cc1NC(=O)NC1CCCCC1	32*	1	-6	-1	9
Cc1noc(C)c1S(=O)(=O)N1CCN(c2ccccc2Cl)CC1	1	4	-19	1	2
Cc1ccc(Cl)cc1NC(=O)c1cc2ccccc2cc1O	-11	27	-45*	4	-9
Cc1cccc(C(=O)NNC(=O)C2CCN(C(=O)OC(C)(C)C)CC2)c1	-2	-1	-3	-1	1
CCn1cc(C(=O)N2CCN(c3ccc(F)cc3)CC2)c(=O)c2cc(S(=O)(=O)N3CCOCC3)ccc21	-4	1	6	0	1
Cc1ccc(CO)cc1Nc1ncnc2onc(-c3ccc(F)cc3)c12	3	0	7	0	1
NNC(=O)c1sccc1OCc1ccc(Cl)cc1Cl	-2	10	-32*	0	-6
CCOC(=O)c1cccc(NC(=O)CSc2ncc3c(n2)-c2ccc(Cl)cc2N(Cc2ccccc2)S3(=O)=O)c1	10	7	-75*	-1	0
COc1ccc(CNc2nc(-c3ccc(OC)c(OC)c3)cc(C(F)(F)F)n2)cc1	-2	3	2	1	-1
N/C(=N\N=C\c1ccc(Br)o1)c1nonc1N	1	0	-8	-1	2
CC1=CC(C)C(/C=N/N=C(N)N)C(C)C1 (stereo unspecified)	-21	5	13	4	5
CCOc1ccc(S(=O)(=O)Nc2ccc(OC)c(Cl)c2)c2cccnc12	9	0	14	-1	2
COc1ccc(NC2=C(c3ccc(OC)cc3)C(=O)c3ccccc32)cc1	-15	-1	-18	1	-7
Cc1ccc(NC(=O)C(Cc2c[nH]c3ccccc23)NC(=O)OC(C)(C)C)c(C)c1 (stereo unspecified)	-7	2	-35*	-1	-5
CCc1cc(/C(Cc2cscn2)=N\O)c(O)cc1O	30*	6	5	1	2
CN(C)C=NC(=O)c1cc2c(n(-c3ccccc3)c1=O)CC(C)(C)CC2=O	4	2	7	2	1
COc1ccc(C(C)NC(=S)NCc2ccc(F)cc2)cc1 (stereo unspecified)	-9	21	-4	2	0
CCOC(=O)C1CCN(C(=O)Cn2c(=O)oc3cc(S(=O)(=O)N4CCC(C)CC4)ccc32)CC1	3	12	-39*	-2	1
COC(=O)c1ccc(Cn2ncc3c4sc(C)cc4n(C)c3c2=O)cc1	-5	6	0	-1	-3
SMILES	TRHR enhancer	D1 agonist	D1 antag	TRHR ag	D1 PAM
CCCCCCCNC(=O)C1(CC2CC(c3ccccc3)=NO2)CCN(C(=O)OC(C)(C)C)CC1 (stereo unspecified)	0	3	-37*	1	-10
O=C(COC(=O)C1COc2ccccc2O1)Nc1ccc(Cl)cc1 (stereo unspecified)	4	1	-12	0	.
COc1ccc(Nc2nc(N)nc(CN(C)C3CCCCC3)n2)cc1	-2	1	-34*	0	-5
COc1ccc(-n2nc3c(c2NC(=O)C(C)Oc2ccccc2)CS(=O)(=O)C3)cc1 (stereo unspecified)	-3	1	3	1	2
COc1ccc(-c2ccc(NS(=O)(=O)c3ccccc3Cl)cc2)nn1	-2	-1	15	0	-2
CCOC(=O)c1ccc(Oc2nc(N(C)C)nc(N3CCOCC3)n2)cc1	0	-1	0	0	-4
O=C(C1CCN(S(=O)(=O)c2cccc3nonc23)CC1)N1CCN(c2ccccc2F)CC1	-5	-1	-37*	-1	-2
Cc1c2cnn(-c3ccccc3)c(=O)c2c(C)n1C(C)C(=O)Nc1ccccc1C(F)(F)F (stereo unspecified)	-1	6	-3	1	-3
Cc1cccc(C)c1N1CC(c2nc3ccccc3n2CC(=O)OC(C)C)CC1=O (stereo unspecified)	11	4	-12	1	-3
Cc1ccc(NC(=O)Cc2noc3ccccc23)cc1	1	2	0	0	-1
COC(=O)CN1C(C(=O)c2ccccc2)=C(OC(=O)c2ccc(F)cc2)c2ccccc2S1(=O)=O	-8	0	-78*	1	-1
C=CCN1C(=O)c2ccccc2C1(O)Cc1ccccc1 (stereo unspecified)	4	1	-22	0	1
Cc1cccc(N(CC(=O)NC2CCCC2)C(=O)CCC(=O)Nc2nc(C)cs2)c1	3	7	25	1	-2
CN(Cc1ccccc1)C1CCCN(C(=O)c2ccc(Cl)s2)C1 (stereo unspecified)	1	2	-31*	0	-9
CN1CCS/C1=C/C=C1/SC(=S)N(Cc2ccccc2)C1=O	-11	55*	-1	26	-12
CCCN(CCC)CC(O)Cn1cc(/C=C/C(=O)c2ccc(C)cc2)c2ccccc21 (stereo unspecified)	5	133*	-42*	8	3
Cc1c(C(=O)N2CCOCC2)oc2c1-c1nn(CC(=O)NCc3cccc(Cl)c3)cc1CC2	1	2	-3	0	-6
CCCCn1c(=O)[nH]c(=O)c2c1ncn2Cc1ccco1	4	1	-5	0	-1
O=C(OC1CCOC1=O)c1cc(-c2ccc(Br)cc2)nc2ccccc12 (stereo unspecified)	17	6	12	0	3
COc1cc2ccccc2cc1C(=O)Nc1ccc2oc(-c3ccc(F)cc3Cl)nc2c1	4	-2	4	0	1
Cc1ccc(C(=O)CCS(=O)(=O)c2ccc(Br)cc2)cc1	-1	6	1	-1	-2
Cn1c(CN2CCN(C(=O)c3ccccc3Cl)CC2)nc2cc([N+](=O)[O-])ccc21	1	2	-77*	1	-4
COC(=O)c1ccccc1NC(=O)Cn1c(=O)n(CCCC(=O)NCCc2ccc(OC)c(OC)c2)c(=O)c2ccccc21	-4	-1	-32*	-1	-1
